Test results: the supplement of paper PMC8540655
Unmarked numbers belong to inactive results.

Tested on: Aedes aegypti larvae
Test: larval motility relative to same well at 0 h (fraction); higher = more motile (less active compound), active = 0.4 or less
Conditions: 10 µM; 24 h
Summary of the method: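 Each 96-well plate held about 10 Aedes aegypti larvae per well in 100 µL, along with solvent and larvicide control wells. Compounds were present at 10 µM with 1% v/v DMSO, and INVAPP recorded 200-frame movies at 100 ms intervals at 0, 2 and 24 h. Relative motility divides each well's score by its baseline score from the first recording, with the median taken across independent larval batches, of which there were three.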

| Structure (SMILES) | larval motility |
| --- | --- |
| CC(C)N(c1cc(-c2ccccc2)sc1C(=O)O)C(=O)[C@H]1CC[C@H](C)CC1 | 0.742 |
| CN1CCN(Cc2ccc(-c3cnc4[nH]cc(-c5ccc6[nH]ccc6c5)c4c3)cc2)CC1 | 0.967 |
| O=C1[C@H](CC[C@H](O)c2ccc(F)cc2)[C@@H](c2ccc(O)cc2)N1c1ccc(F)cc1 | 1.08 |
